Laboratory results published in PubChem BioAssay (NCI).
Compounds without any hit were thinned out: in the full panel of roughly 83,000, 20% have a hit.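 Plates (96-well) were seeded with cells, treated with compound at one concentration, and incubated for 48 hours before percent growth was determined.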 Calls of active or inactive are those of the source. Rule for the calls: active = growth percent below 10; inactive = the rest.

What was measured:
Assay in all cases: NCI-60 one-dose screen, 48 h (100 = growth as untreated, 0 = no growth, -100 = all killed)
Settings in all cases: 10 µM
SR leukemia = system: SR leukemia
RPMI-8226 leukemia = system: RPMI-8226 leukemia
OVCAR-8 ovarian = system: OVCAR-8 ovarian
OVCAR-5 ovarian = system: OVCAR-5 ovarian
OVCAR-4 ovarian = system: OVCAR-4 ovarian
SK-OV-3 ovarian = system: SK-OV-3 ovarian
IGROV1 ovarian = system: IGROV1 ovarian
OVCAR-3 ovarian = system: OVCAR-3 ovarian
HS 578T breast = system: HS 578T breast
NCI/ADR-RES ovarian = system: NCI/ADR-RES ovarian

Measured: growth

C/C(=N\O)c1ccc(NC(=O)CSc2nnc(-c3ccccc3)n2-c2ccccc2)cc1
inactive: SR leukemia 106% | RPMI-8226 leukemia 91.2% | OVCAR-8 ovarian 84.7% | OVCAR-5 ovarian 86.2% | OVCAR-4 ovarian 87.3% | SK-OV-3 ovarian 39.3% | IGROV1 ovarian 76.7% | OVCAR-3 ovarian 81.4% | HS 578T breast 62.5% | NCI/ADR-RES ovarian 90.8%

Cc1ccc(/C=C/C(=O)C(=O)/C=C/c2ccc(C)cc2)cc1
inactive: SR leukemia 68% | RPMI-8226 leukemia 45.2% | OVCAR-8 ovarian 109% | OVCAR-5 ovarian 97.8% | OVCAR-4 ovarian 98.6% | SK-OV-3 ovarian 109% | IGROV1 ovarian 94.4% | OVCAR-3 ovarian 112% | HS 578T breast 92.6% | NCI/ADR-RES ovarian 103%

C/C=C/C1=CN2C(=O)c3cc(OC4OC(C)C(NC)C(C)(O)C4O)c(C)c(O)c3N=C[C@@H]2C1 (stereo not given in full)
active: SR leukemia 0.588% | RPMI-8226 leukemia 7.45% | OVCAR-8 ovarian 9.18% | OVCAR-5 ovarian -1.31% | OVCAR-4 ovarian 6.69% | SK-OV-3 ovarian 1.76% | IGROV1 ovarian -22.7% | OVCAR-3 ovarian -4.33% | HS 578T breast -11.6% | NCI/ADR-RES ovarian -6.18%

C=CCn1c(SCC(=O)Nc2ccc(C(=O)/C=C/c3cc(OC)c(OC)c(OC)c3)cc2)nnc1-c1cc(-c2ccc(Cl)cc2)nc2ccccc12
active: RPMI-8226 leukemia -16.3%
inactive: SR leukemia 62% | OVCAR-8 ovarian 52.1% | OVCAR-5 ovarian 97.6% | OVCAR-4 ovarian 87.9% | SK-OV-3 ovarian 87.1% | IGROV1 ovarian 88.4% | OVCAR-3 ovarian 97.3% | HS 578T breast 83.7% | NCI/ADR-RES ovarian 75.6%

O=c1[nH]c(=O)n(C2C[C@H](O)[C@@H](CO)O2)cc1C(F)(F)F (stereo not given in full)
inactive: SR leukemia 91.9% | RPMI-8226 leukemia 97.5% | OVCAR-8 ovarian 103% | OVCAR-5 ovarian 103% | OVCAR-4 ovarian 114% | SK-OV-3 ovarian 109% | IGROV1 ovarian 120% | OVCAR-3 ovarian 117% | HS 578T breast 124% | NCI/ADR-RES ovarian 102%

CC[N+](CC)=c1ccc2nc3c(cc(NCc4ccccc4)c4ccccc43)oc-2c1
active: SR leukemia -9.48% | RPMI-8226 leukemia -21.1% | OVCAR-8 ovarian -27.2% | OVCAR-5 ovarian -91.4% | OVCAR-4 ovarian -93.1% | SK-OV-3 ovarian -8.74% | IGROV1 ovarian -94.5% | OVCAR-3 ovarian -54.9% | HS 578T breast -20.4% | NCI/ADR-RES ovarian -7.86%

O=C(N/N=C/c1ccc([N+](=O)[O-])cc1)c1ccccc1Nc1cccc(C(F)(F)F)c1
inactive: SR leukemia 104% | RPMI-8226 leukemia 90.4% | OVCAR-8 ovarian 95.8% | OVCAR-5 ovarian 98.6% | OVCAR-4 ovarian 98.2% | SK-OV-3 ovarian 103% | IGROV1 ovarian 67.3% | OVCAR-3 ovarian 103% | NCI/ADR-RES ovarian 91.4%
active: HS 578T breast 7.5%

CC(CN(C)C)Oc1ccccc1NC1=C(Cl)C(=O)C(Nc2ccccc2OC(C)CN(C)C)=C(Cl)C1=O (stereo not given)
active: SR leukemia -9.43% | RPMI-8226 leukemia -34.5% | OVCAR-8 ovarian -85.3% | OVCAR-5 ovarian -72.2% | OVCAR-4 ovarian -97.6% | IGROV1 ovarian -76.4% | OVCAR-3 ovarian -96.2% | HS 578T breast 3.54% | NCI/ADR-RES ovarian -24.5%
inactive: SK-OV-3 ovarian 58.9%

CCOc1ccccc1/C=N\N=C\c1ccccc1O
inactive: SR leukemia 80.6% | RPMI-8226 leukemia 100% | OVCAR-8 ovarian 107% | OVCAR-5 ovarian 120% | OVCAR-4 ovarian 112% | SK-OV-3 ovarian 95.7% | IGROV1 ovarian 95.8% | OVCAR-3 ovarian 88.9% | HS 578T breast 110% | NCI/ADR-RES ovarian 99.9%

COc1ccc(Cl)cc1Nc1nc(C(F)(F)F)ccc1C(=O)N/N=C/c1ccc(Cl)cc1
inactive: RPMI-8226 leukemia 20.4% | OVCAR-8 ovarian 46.8% | OVCAR-5 ovarian 57.2% | OVCAR-4 ovarian 27.6% | SK-OV-3 ovarian 44.5% | IGROV1 ovarian 45.2% | NCI/ADR-RES ovarian 41%
active: SR leukemia -0.906% | OVCAR-3 ovarian -34.7% | HS 578T breast 3.13%

CO[C@H]1CC(O[C@@H]2/C(C)=C/C[C@@H]3C[C@@H](C[C@]4(C=C[C@H](C)[C@@H](C5CCCCC5)O4)O3)OC(=O)[C@@H]3C=C(C)[C@@H](O)[C@H]4OC/C(=C\C=C\[C@@H]2C)[C@]43O)O[C@@H](C)C1O[C@H]1C[C@H](OC)[C@@H](O)[C@H](C)O1 (stereo not given in full)
active: SR leukemia -52.8% | RPMI-8226 leukemia -25.1% | OVCAR-8 ovarian -25.9% | OVCAR-5 ovarian -65.3% | OVCAR-4 ovarian -46.8% | SK-OV-3 ovarian -84.1% | IGROV1 ovarian -54.7% | OVCAR-3 ovarian -96.9% | HS 578T breast -40.4% | NCI/ADR-RES ovarian -65.1%

Cc1ccc(-n2nnnc2N)c(C)c1
inactive: SR leukemia 112% | RPMI-8226 leukemia 109% | OVCAR-8 ovarian 108% | OVCAR-5 ovarian 107% | OVCAR-4 ovarian 99% | SK-OV-3 ovarian 113% | IGROV1 ovarian 123% | OVCAR-3 ovarian 113% | HS 578T breast 99% | NCI/ADR-RES ovarian 105%

N=C1S/C(=C/c2ccc(-c3ccc4c(c3)C(=O)NC4=O)o2)C(=O)N1c1ccc(Br)cc1
active: OVCAR-4 ovarian 1.3%
inactive: SR leukemia 25% | RPMI-8226 leukemia 38.8% | OVCAR-8 ovarian 37.8% | OVCAR-5 ovarian 86.3% | SK-OV-3 ovarian 62.3% | IGROV1 ovarian 21.9% | OVCAR-3 ovarian 51.4% | HS 578T breast 61.6% | NCI/ADR-RES ovarian 50.5%

N#Cc1cnn(C(=O)c2nn(-c3ccc(Cl)cc3)cc2O)c1N
inactive: OVCAR-8 ovarian 10.1% | OVCAR-5 ovarian 30.6% | OVCAR-4 ovarian 18.8% | IGROV1 ovarian 12.5% | HS 578T breast 75.9%
active: SR leukemia -35.5% | RPMI-8226 leukemia -37% | SK-OV-3 ovarian 8.44% | OVCAR-3 ovarian -0.517% | NCI/ADR-RES ovarian 3.25%

Nc1ncc(-c2cnn(C3CCNCC3)c2)cc1-c1nc2ccccc2o1
active: SR leukemia -74.7% | RPMI-8226 leukemia -56% | OVCAR-8 ovarian 9.55% | SK-OV-3 ovarian 3.49% | IGROV1 ovarian -14.5% | OVCAR-3 ovarian -62.4% | HS 578T breast -14.7%
inactive: OVCAR-5 ovarian 34.6% | OVCAR-4 ovarian 35.8% | NCI/ADR-RES ovarian 42.8%

CNC(=O)c1cc(Oc2ccc3c(c2)sc2nc(-c4ccc(NC(=O)Nc5ccc(Cl)c(C(F)(F)F)c5)cc4)cn23)ccn1
inactive: SR leukemia 55.5% | RPMI-8226 leukemia 76.1% | OVCAR-8 ovarian 104% | OVCAR-5 ovarian 93.4% | OVCAR-4 ovarian 80.3% | SK-OV-3 ovarian 93.1% | IGROV1 ovarian 78% | OVCAR-3 ovarian 86.9% | HS 578T breast 71.7% | NCI/ADR-RES ovarian 89.9%

O=C(Nc1nc(-c2ccccc2)nc2c1sc(=S)n2-c1ccccc1)C(F)(F)F
inactive: SR leukemia 89.8% | RPMI-8226 leukemia 88.5% | OVCAR-8 ovarian 86.6% | OVCAR-5 ovarian 105% | OVCAR-4 ovarian 92.3% | SK-OV-3 ovarian 91.6% | IGROV1 ovarian 106% | OVCAR-3 ovarian 105% | HS 578T breast 96.6% | NCI/ADR-RES ovarian 95.7%

CCN(CC)CCOc1ccc2c(c1O)C(=O)c1ccccc1C2=O
inactive: SR leukemia 63.5% | RPMI-8226 leukemia 90.3% | OVCAR-8 ovarian 62.4% | OVCAR-5 ovarian 104% | OVCAR-4 ovarian 85.5% | SK-OV-3 ovarian 77.6% | IGROV1 ovarian 97.3% | OVCAR-3 ovarian 94.7% | HS 578T breast 84.6% | NCI/ADR-RES ovarian 72%

CC[C@@H](C(=O)[C@H](C)[C@H](O)[C@@H](C)[C@H]1O[C@H]([C@@H](CC)C(=O)O)CC[C@H]1C)C1O[C@]2(C=C[C@@H](O)[C@]3(CC[C@@](C)([C@H]4CC[C@](O)(CC)[C@H](C)O4)O3)O2)[C@H](C)C[C@@H]1C (stereo not given in full)
inactive: SR leukemia 22.5% | OVCAR-8 ovarian 49.1% | OVCAR-5 ovarian 41.9% | OVCAR-4 ovarian 43.4% | SK-OV-3 ovarian 42.5% | IGROV1 ovarian 41.1% | OVCAR-3 ovarian 25.8% | HS 578T breast 21.9% | NCI/ADR-RES ovarian 44%
active: RPMI-8226 leukemia -7%

O=C(CSc1nnc(-c2cccnc2SCc2ccccc2)o1)Nc1nc(Cl)cc(Cl)n1
inactive: SR leukemia 101% | RPMI-8226 leukemia 100% | OVCAR-8 ovarian 102% | OVCAR-5 ovarian 106% | OVCAR-4 ovarian 106% | SK-OV-3 ovarian 110% | IGROV1 ovarian 105% | OVCAR-3 ovarian 106% | HS 578T breast 97.4% | NCI/ADR-RES ovarian 101%

C[N+]1(CCCCC[N+]2(C)CCCC2)CCCC1
inactive: SR leukemia 97.4% | RPMI-8226 leukemia 61.7% | OVCAR-8 ovarian 78.1% | OVCAR-5 ovarian 72.9% | OVCAR-4 ovarian 97.4% | SK-OV-3 ovarian 68.9% | IGROV1 ovarian 105% | OVCAR-3 ovarian 107% | HS 578T breast 106% | NCI/ADR-RES ovarian 75%

Cc1c(Cl)cccc1NC(=O)CN1CCOCC1
inactive: SR leukemia 86.1% | RPMI-8226 leukemia 101% | OVCAR-8 ovarian 106% | OVCAR-5 ovarian 111% | OVCAR-4 ovarian 93.9% | SK-OV-3 ovarian 97.1% | IGROV1 ovarian 110% | OVCAR-3 ovarian 107% | HS 578T breast 92.3% | NCI/ADR-RES ovarian 100%

O=C1/C(=C/c2ccc3c(c2)OCO3)SC(=S)N1C1c2ccccc2Oc2ccccc21
inactive: SR leukemia 84.1% | RPMI-8226 leukemia 106% | OVCAR-8 ovarian 98.9% | OVCAR-5 ovarian 96.5% | OVCAR-4 ovarian 102% | SK-OV-3 ovarian 107% | IGROV1 ovarian 90.6% | OVCAR-3 ovarian 98.1% | HS 578T breast 90.9% | NCI/ADR-RES ovarian 95.4%

Nc1ncnc2c1ncn2C1(CO)OCC(O)C(O)C1O (stereo not given)
inactive: SR leukemia 109% | RPMI-8226 leukemia 104% | OVCAR-8 ovarian 102% | OVCAR-5 ovarian 109% | OVCAR-4 ovarian 111% | SK-OV-3 ovarian 98.2% | IGROV1 ovarian 105% | OVCAR-3 ovarian 103% | HS 578T breast 104% | NCI/ADR-RES ovarian 98.6%
